Assay outcomes (PubChem)
D1 allo mod – allosteric modulators of human D1 dopamine receptor | P21728 | HEK293 D1, CRE-luciferase, dopamine EC30 potentiation; actives deviate in either direction | B-score at 10 µM | actives 5.9% (n = 58,000);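 active = luminescence count or its row- and column-corrected plate score outside the 99.7% band of the plate's sample wells, on either side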
FXIa mix inh – factor XIa (human) inhibition, mixture screen. inhibition, % at 5 µM. actives 0.19% (n = 62,000). purified FXIa, fluorogenic substrate, pooled mixtures. P03951;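 also: each value is inhibition by a whole ten-compound pool holding the compound; 0% = enzyme with no mixture and 100% = wells lacking enzyme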
Target sequence (P03951 19-387 limits assumed): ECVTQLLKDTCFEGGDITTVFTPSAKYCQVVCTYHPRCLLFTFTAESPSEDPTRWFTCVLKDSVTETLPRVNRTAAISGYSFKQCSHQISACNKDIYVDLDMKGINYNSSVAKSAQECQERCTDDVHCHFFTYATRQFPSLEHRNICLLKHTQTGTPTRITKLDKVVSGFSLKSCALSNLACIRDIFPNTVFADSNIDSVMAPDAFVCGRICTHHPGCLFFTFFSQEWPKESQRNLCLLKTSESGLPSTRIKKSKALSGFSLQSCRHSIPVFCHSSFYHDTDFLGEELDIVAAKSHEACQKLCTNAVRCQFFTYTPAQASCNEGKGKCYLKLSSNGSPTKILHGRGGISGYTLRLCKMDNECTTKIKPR
Target sequence (P03951 388-625 limits assumed): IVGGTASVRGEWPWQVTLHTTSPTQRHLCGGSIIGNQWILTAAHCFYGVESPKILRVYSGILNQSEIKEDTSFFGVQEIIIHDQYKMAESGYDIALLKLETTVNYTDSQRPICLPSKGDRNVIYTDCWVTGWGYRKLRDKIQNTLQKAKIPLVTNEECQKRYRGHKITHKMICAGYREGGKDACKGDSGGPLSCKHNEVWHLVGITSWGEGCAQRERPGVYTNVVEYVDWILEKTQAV
hDAT+cocaine – human DAT dopamine uptake with cocaine, either direction; LLC-PK1 hDAT cells, [14C]-dopamine uptake with cocaine IC80; actives deviate in either direction; actives 1.3% (n = 110,000); Q01959; AID 449768; B-score at 10 µM;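 active = Z score or B-score, a plate-position-corrected score, falls beyond the plate's 99.7% confidence bounds, in either direction; inactive = both scores lie inside the 99.7% bounds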;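 also: scored against the spread of the other compound wells on the same plate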
M1 ag – activates the M1 muscarinic receptor; CHO-M1 cells, Fluo-4 calcium fluorescence, agonist mode; hits give high values; B-score at 10 µM; actives 3% (n = 64,000);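 active = fluorescence rise, raw or as B-score row- and column-corrected plate score, outside the 99.7% band of its plate's samples, either direction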
M1 antagonist – antagonists of rat M1 muscarinic receptor; P08482; CHO-M1 cells, Fluo-4 calcium, ACh EC80 antagonist mode; hits give low values; B-score at 10 µM; actives 3.4% (n = 64,000);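 active = calcium fluorescence response, raw or row-and-column corrected B-score, differing from the plate sample mean either way at a set confidence level, mostly lower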
FXIIa mix inh – factor XIIa (human) inhibition, mixture screen; actives 0.2% (n = 62,000); inhibition, % at 5 µM; P00748; purified FXIIa, fluorogenic substrate, pooled mixtures;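 also: 0% = enzyme without compound and 100% = no enzyme blank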
D1 PAM confirm – D1 receptor (human) allosteric modulation, confirmed; shares compounds with D1 allo mod; HEK293 D1 CRE-luciferase, dopamine EC30 potentiation; hits give high values; luminescence at 10 µM; actives 88% (n = 2,200); AID 642;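 active = luminescence in either of two replicates above the same-plate mean plus 3 SD of the low-dose dopamine control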
D1 no dopamine – secondary test of D1 modulators: activity without dopamine; luminescence at 10 µM; HEK293 D1 CRE-luciferase, luminescence, no dopamine; hits give high values; shares compounds with D1 allo mod; actives 0.8% (n = 1,900); in the data active = luminescence above about 3900
Isoprot counter – counter-screen for D1 modulators: isoproterenol response in HEK293 cells | shares compounds with D1 allo mod | HEK293 D1 CRE-luciferase, isoproterenol EC30 counter-screen | calls only at 10 µM | actives 63% (n = 2,200) | AID 647;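 active = luminescence in either replicate above plate mean of wells with a partly effective reference agonist dose plus 3 SD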;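 also: isoproterenol raises cAMP through native beta-adrenoceptor Gs so signal bypasses D1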
Starred values were filed as active, the others as inactive. This is a sample that favours compounds with a hit; in the whole collection about 7.4% have one here. Rule as the data show it, unless noted: active = inhibition above about 20% (passing the limit was not always enough); inactive = the rest.

How did Cc1ccc(-c2nc(CSCC(=O)N3CCCC3)c(C)o2)cc1 do in these assays?
D1 allo mod: -0.078; hDAT+cocaine: 0.59; M1 ag: 0.58; M1 antagonist: -0.0082

Results for COc1ccc(C2CNC(=O)C2)cc1OC1CCCC1 (configuration not stated) ?
D1 allo mod: 45*; FXIa mix inh: 5; hDAT+cocaine: 0.13; M1 ag: -0.41; M1 antagonist: -0.24; FXIIa mix inh: 2; D1 PAM confirm: 20880*; Isoprot counter: active

What do the screens show for `Cc1noc(C)c1CSc1nnc2scc(-c3ccccc3)n12`?
D1 allo mod: 11*; FXIa mix inh: 1; hDAT+cocaine: -0.0029; M1 ag: -0.21; M1 antagonist: 0.64; FXIIa mix inh: -15; D1 PAM confirm: 13660*; D1 no dopamine: 1688; Isoprot counter: active

Results for Cc1cc(Cl)ccc1OCCCC(=O)NCC1CCCO1 (configuration not stated) ?
hDAT+cocaine: 0.64

Results for CCOC(=O)CCSc1nc(C)c2ccccc2n1 ?
D1 allo mod: 1.9*; FXIa mix inh: -2; hDAT+cocaine: -0.029; M1 ag: -0.012; M1 antagonist: -1.5; FXIIa mix inh: 12; D1 PAM confirm: 6200*; D1 no dopamine: 1668; Isoprot counter: inactive

What do the screens show for `COc1cccc(C2=NOC(C(=O)Nc3cccc(C(C)=O)c3)C2)c1OC` (configuration not stated)?
D1 allo mod: 3.6*; FXIa mix inh: 3; hDAT+cocaine: 0.47; M1 ag: 1.6; M1 antagonist: -1; FXIIa mix inh: 3; D1 PAM confirm: 4760; D1 no dopamine: 1744; Isoprot counter: inactive

Results for C=CCN1C(=O)/C(=C2\SC(N3CCOCC3)=NC2=O)c2cc(Br)ccc21 ?
D1 allo mod: 9*; FXIa mix inh: 4; hDAT+cocaine: -0.33; M1 ag: 0.05; M1 antagonist: -0.12; FXIIa mix inh: 8; D1 PAM confirm: 17804*; D1 no dopamine: 1580; Isoprot counter: active

Results for Cc1ccc(S(=O)(=O)N2CCN(C(=O)COC(=O)c3cc(C)oc3C)CC2)cc1 ?
D1 allo mod: 4.3*; FXIa mix inh: 2; hDAT+cocaine: -0.46; M1 ag: -0.14; M1 antagonist: 0.38; FXIIa mix inh: 1; D1 PAM confirm: 6052*; D1 no dopamine: 1764; Isoprot counter: inactive

What do the screens show for `OCC(CO)(CO)n1cnnn1`?
D1 allo mod: 3.5*; FXIa mix inh: -1; hDAT+cocaine: -0.24; M1 ag: -0.32; M1 antagonist: -0.039; FXIIa mix inh: 0; D1 PAM confirm: 5960; D1 no dopamine: 1496; Isoprot counter: inactive

Results for Cc1ccc(NC(=O)C2(N(CC(C)C)C(=O)Cn3nnnc3N)CCCCC2)cc1 ?
D1 allo mod: 5.4*; FXIa mix inh: 9; hDAT+cocaine: -0.39; FXIIa mix inh: -12; D1 PAM confirm: 5068; Isoprot counter: inactive

How did CCOc1ccc(OCc2ccc(C(=O)NCc3ccncc3)o2)cc1 do in these assays?
D1 allo mod: -0.56; FXIa mix inh: 5; hDAT+cocaine: -0.017; M1 ag: -0.54; M1 antagonist: 0.00096; FXIIa mix inh: 2

What do the screens show for `Clc1ccc(Sc2oc(/C=N/n3cnnc3)cc2Br)cc1`?
D1 allo mod: 0.18; FXIa mix inh: -27; hDAT+cocaine: -0.74; M1 ag: 0.31; M1 antagonist: 0.6; FXIIa mix inh: -18

What do the screens show for `CCCCCNC(=O)c1ccc2c(=O)n(CCOC)c(=O)[nH]c2c1`?
hDAT+cocaine: 0.24

Results for CN(Cc1ccccc1)S(=O)(=O)c1ccc2c(c1)OCCO2 ?
D1 allo mod: -0.15; FXIa mix inh: 0; hDAT+cocaine: -0.98; M1 ag: 0.063; M1 antagonist: -0.47; FXIIa mix inh: 6

Results for Cc1cc(C)nc(SCc2nnc(SCC(=O)N3CCCc4ccccc43)n2C)n1 ?
D1 allo mod: 0.88; FXIa mix inh: 7; hDAT+cocaine: -0.29; M1 ag: 0.55; M1 antagonist: 2.3; FXIIa mix inh: 2

What do the screens show for `COc1cccc(Cn2c(-c3cccs3)noc2=O)c1`?
D1 allo mod: 3.9*; FXIa mix inh: 3; hDAT+cocaine: 0.39; M1 ag: -0.46; M1 antagonist: -0.056; FXIIa mix inh: 11; D1 PAM confirm: 8904*; Isoprot counter: active

Results for COc1ncnc2c1NC(=O)CS2 ?
D1 allo mod: 0.62; FXIa mix inh: 9; hDAT+cocaine: 0.18; M1 ag: 0.28; M1 antagonist: 0.12; FXIIa mix inh: 2

How did COc1ccc(C(=O)NC(C)c2nnc(SCc3ccc(Cl)c(Cl)c3)n2C)cc1 (configuration not stated) do in these assays?
hDAT+cocaine: 0.42

How did C=CCn1cc(Cl)c(=O)n(CC=C)c1=O do in these assays?
FXIa mix inh: 3; hDAT+cocaine: 0.16; M1 ag: -1.2; M1 antagonist: 0.15; FXIIa mix inh: 6

What do the screens show for `O=c1nc(N(c2ccccc2)c2ccccc2)[nH]c(=O)[nH]1`?
D1 allo mod: -0.27; FXIa mix inh: 1; hDAT+cocaine: -0.3; M1 ag: -0.71; M1 antagonist: -0.5; FXIIa mix inh: -1

What do the screens show for `CCc1nc2ccccc2n1Cc1ccc(OC)c(OC)c1`?
D1 allo mod: 6.2*; FXIa mix inh: 3; hDAT+cocaine: -1.9; M1 ag: 0.45; M1 antagonist: -0.2; FXIIa mix inh: 7; D1 PAM confirm: 18880*; D1 no dopamine: 1604; Isoprot counter: active

What do the screens show for `Cc1noc(NS(=O)(=O)c2ccc(NC(=O)Nc3ccc(Cl)c(Cl)c3)cc2)c1C`?
D1 allo mod: -2.6; FXIa mix inh: 5; hDAT+cocaine: 0.069; M1 ag: 0.15; M1 antagonist: 0.84; FXIIa mix inh: -4

What do the screens show for `Nc1ncnc2oc(-c3ccco3)c(-c3ccco3)c12`?
D1 allo mod: 10*; FXIa mix inh: 0; hDAT+cocaine: -0.65; M1 ag: -0.88; M1 antagonist: 0.067; FXIIa mix inh: -1; D1 PAM confirm: 19128*; D1 no dopamine: 24288*; Isoprot counter: active

Results for CCOc1cc2[nH]c(=O)n(Cc3cccc(OC)c3)c(=O)c2cc1OCC ?
D1 allo mod: 17*; FXIa mix inh: 4; hDAT+cocaine: 0.017; M1 ag: -0.069; M1 antagonist: 0.037; FXIIa mix inh: 5; D1 PAM confirm: 22168*; D1 no dopamine: 1776; Isoprot counter: active
